# According to PubChem BioAssay (NCI):
# Compounds without any hit were thinned out: in the full panel of roughly 83,000, 20% have a hit.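 Testing used 96-well plates and a 48-hour single-concentration exposure. Example: -40 means 40% of the starting cells died.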 A number with no mark means an inactive call. Calls of active or inactive are those of the source. How the source made its calls: active means growth percent below 10; inactive means the rest.
# What was measured:
# Test in all cases: NCI-60 one-dose screen, 48 h (100 = growth as untreated, 0 = no growth, -100 = all killed)
# Details in all cases: 10 µM unless noted
# NCI-H23 lung = tested on: NCI-H23 lung
# NCI-H226 lung = tested on: NCI-H226 lung
# NCI-H322M lung = tested on: NCI-H322M lung
# HOP-62 NSCLC = tested on: HOP-62 NSCLC
# NCI-H460 lung = tested on: NCI-H460 lung
# HOP-92 NSCLC = tested on: HOP-92 NSCLC
# NCI-H522 lung = tested on: NCI-H522 lung
# A549/ATCC NSCLC = tested on: A549/ATCC NSCLC
# 786-0 renal = tested on: 786-0 renal
# COLO 205 colon = tested on: COLO 205 colon
# DU-145 prostate = tested on: DU-145 prostate
# K-562 leukemia = tested on: K-562 leukemia
# MALME-3M melanoma = tested on: MALME-3M melanoma
# MDA-MB-231 breast = tested on: MDA-MB-231 breast
# RXF 393 renal = tested on: RXF 393 renal
# SF-268 CNS = tested on: SF-268 CNS
# SF-295 CNS = tested on: SF-295 CNS
# SF-539 CNS = tested on: SF-539 CNS
# UACC-257 melanoma = tested on: UACC-257 melanoma
# M14 melanoma = tested on: M14 melanoma
SMILES,growth (NCI-H23 lung),growth (NCI-H226 lung),growth (NCI-H322M lung),growth (HOP-62 NSCLC),growth (NCI-H460 lung),growth (HOP-92 NSCLC),growth (NCI-H522 lung),growth (A549/ATCC NSCLC),growth (786-0 renal),growth (COLO 205 colon),growth (DU-145 prostate),growth (K-562 leukemia),growth (MALME-3M melanoma),growth (MDA-MB-231 breast),growth (RXF 393 renal),growth (SF-268 CNS),growth (SF-295 CNS),growth (SF-539 CNS),growth (UACC-257 melanoma),growth (M14 melanoma)
CC(C)n1c(/C=C/[C@@H](O)C[C@@H](O)CC(=O)O)c(-c2ccc(F)cc2)c2ccccc21,38.4%,64.1%,43.7%,73.4%,32.5%,-29.1% (active),0.551% (active),61.3%,64%,75.4%,97.9%,66.4%,79.6%,15.7%,50.9%,43.6%,16.8%,83.5%,79.4%,55.5%
c1ccc(CCNc2ncnc3[nH]ncc23)cc1,94.4%,89.4%,112%,89.7%,117%,55.4%,85.5%,92.4%,96.4%,114%,109%,94.6%,114%,93.2%,93.2%,109%,102%,116%,96.5%,104%
COc1cc(-c2nc3ccccc3[nH]2)ccc1OCC(=O)N=Nc1c(O)[nH]c2ccc(Cl)cc12,-42.4% (active),103%,-7.85% (active),-61.5% (active),-75.8% (active),-36.2% (active),-43.4% (active),35.6%,-79.9% (active),-48.5% (active),-37.8% (active),-25.4% (active),-66.9% (active),-87.4% (active),-56.5% (active),-72.9% (active),-68.8% (active),-83.9% (active),-18.7% (active),-71.7% (active)
COc1cc(C2CC(=O)c3ccccc3N2)cc(OC)c1OC (stereo not given),95.7%,82.6%,102%,97.6%,101%,92.2%,54%,84.6%,102%,113%,117%,97.6%,93.7%,86.9%,102%,104%,91.7%,102%,87.1%,103%
COc1ccc(-n2nc(C)c3c(Nc4ccc(NC(=O)Nc5ccc(Cl)c(C(F)(F)F)c5)cc4)ncnc32)cc1,-7.74% (active),10.7%,9.35% (active),-15.3% (active),0.651% (active),-18.9% (active),-18.4% (active),6.97% (active),-25.5% (active),-23.6% (active),23.8%,5.84% (active),-27.5% (active),-25% (active),-35.7% (active),17.7%,-39.7% (active),-5.4% (active),-16.6% (active),-26.9% (active)
Cn1cc(-c2nonc2-c2c[nH]c3ccc(F)cc23)c2cccnc21,80.7%,57.3%,88.1%,78.9%,93.9%,70.6%,70.2%,80.4%,98.1%,96.5%,96%,58%,93.4%,78.4%,72.8%,78.3%,78.9%,88.7%,89.9%,90.3%
CCN(CC)c1ccc(/C=N\NC(=O)/C=C/C=C/c2ccc3c(c2)OCO3)c(O)c1,49.7%,49.5%,31.2%,28.5%,19.8%,48.4%,12.5%,53.3%,47.2%,39.9%,53.2%,17.6%,56.5%,43.2%,72.6%,33.7%,41.7%,22.7%,24.2%,36.4%
N#CN1CCC[C@H]1C(=O)N1CCc2c(-c3[nH]nc4ncccc34)cccc21,4.9% (active),-29.1% (active),20.6%,-10.1% (active),3.48% (active),-21.6% (active),-51.7% (active),3.83% (active),9.59% (active),-77.5% (active),0.94% (active),4.49% (active),24%,3% (active),-19.7% (active),7.17% (active),-14.3% (active),-36.9% (active),16.5%,-23.4% (active)
COc1ccc2c(c1)O/C(=C\c1cccc(OCC(=O)Nc3nc4c(s3)CCCC4)c1)C2=O,37.8%,86.9%,95.4%,103%,115%,-23.4% (active),-91.4% (active),94.6%,89.9%,113%,42.8%,24.5%,109%,65.9%,-15.4% (active),89.4%,75.8%,87.8%,95.1%,90.9%
O=Nc1c(O)c(Cl)cc2ccccc12,92.3%,78.9%,102%,75.1%,90.3%,112%,50.1%,93%,105%,70.9%,101%,54.3%,90.8%,74.3%,67.4%,82.5%,111%,89.2%,75.8%,85.7%
O=C(/C=C/C=C/c1ccc2c(c1)OCO2)N/N=C\c1ccc(O)cc1O,30%,37.6%,17.8%,27.1%,14%,53.4%,21.1%,36.1%,29%,14%,44%,11.6%,40.3%,34.4%,57.9%,24.4%,13.8%,13.3%,28.5%,30.3%
COc1ccc(C(=S)N2CCN(c3cccc(Cl)c3)CC2)cc1,101%,113%,98.3%,98.5%,96.7%,94.6%,108%,91.7%,97.1%,141%,121%,119%,138%,101%,160%,102%,111%,92.2%,-2.46% (active),101%
COc1ccc(S(=O)(=O)N2CCN(C)CC2)cc1NC(=O)c1[nH]c(C)c2c1CCCCC2=O,66.9%,61.7%,59.9%,43.4%,73.3%,34.6%,50.1%,62.3%,58.6%,33.1%,87.1%,46.9%,52%,51.1%,84.3%,82%,54.7%,52.5%,57.9%,54.4%
CSc1ccc(-c2n[nH]nc2-c2cc3ccccc3s2)cc1,61.5%,86%,73.9%,39.2%,21%,70.3%,8.98% (active),35%,54.7%,77.8%,74.3%,15.1%,69.4%,41.5%,75.5%,54.3%,49.9%,50.2%,58.4%,16%
N#C/C(=C\c1ccc(-c2ccc(Cl)c(Cl)c2)o1)c1nc(-c2ccco2)cs1,86.6%,81.5%,79.8%,79.9%,87.7%,109%,89.3%,113%,110%,106%,114%,113%,89.1%,84.1%,121%,97.2%,98.7%,101%,118%,99.3%
